Reference: PubChem BioAssay AID588852 (The Scripps Research Institute Molecular Screening Center, 2011)
Among all 360,000 compounds or so, about 4,600 (1.3%) were called active.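 Rule for the calls: active = percent inhibition above its own plate's cutoff, namely the mean of that plate's compound wells plus 3 SD; inactive = the rest.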 For the sample, actives were picked, then their nearest neighbours and some compounds at random.

What follows are compounds tested against Muscarinic acetylcholine receptor M1 (Homo sapiens) (UniProt P11229) (assay: human M1 muscarinic receptor antagonists, primary screen, CHO-K1 cells, Fluo-8 calcium fluorescence, 1536-well (AID 588852;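 note: peak over basal fluorescence ratio during 140 s after agonist addition; 0% = ACh EC80 plus DMSO and 100% = DMSO alone without agonist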)). Settings: CHO-K1 hM1, Fluo-8 calcium fluorescence, ACh EC80 antagonist; at 3 µM; stronger effect = higher value.
Sequence of Muscarinic acetylcholine receptor M1 (Homo sapiens) (P11229 whole entry, looked up): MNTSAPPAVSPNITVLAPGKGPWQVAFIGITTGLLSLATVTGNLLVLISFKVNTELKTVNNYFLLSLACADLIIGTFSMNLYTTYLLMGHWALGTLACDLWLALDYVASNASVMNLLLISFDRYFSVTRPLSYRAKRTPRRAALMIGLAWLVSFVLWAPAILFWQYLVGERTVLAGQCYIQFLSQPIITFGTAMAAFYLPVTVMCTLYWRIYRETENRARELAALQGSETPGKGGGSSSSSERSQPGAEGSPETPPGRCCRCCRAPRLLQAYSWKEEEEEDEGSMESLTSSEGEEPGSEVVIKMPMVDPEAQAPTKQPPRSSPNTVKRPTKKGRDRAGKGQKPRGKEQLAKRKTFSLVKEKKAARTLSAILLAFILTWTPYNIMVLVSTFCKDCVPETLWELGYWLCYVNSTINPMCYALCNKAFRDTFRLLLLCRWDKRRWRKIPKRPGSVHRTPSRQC

inhibition, active:
CCCCCCCCCCOC(=O)Cn1c(COc2cccc(OC)c2)[n+](C)c2ccccc21 58.2%
CCSC(C)CC1C/C(=N/O)c2c(C)noc2C1 (stereo not given) 46.6%
CCCCOC(=O)c1ccc(N2C(=O)CC(N3CCN(C/C=C/c4ccccc4)CC3)C2=O)cc1 (stereo not given) 23.9%
Cc1ccccc1C(OCC(O)CN1CCCCC1CCO)c1ccccc1 (stereo not given) 28.9%
COC(=O)c1ccc(NC(=O)CSc2nnc(CNc3ccc(OC)cc3)n2C)cc1 64.6%
COc1ccc(CN(C)C(=O)c2cc(-c3ccc(C)cc3C)nc3ccccc23)c(OC)c1OC 26.6%
c1ccc2c(c1)OCC(CNc1ncnc3nc[nH]c13)O2 (stereo not given) 101%
Cc1cc(N2CCCC2)ccc1NC(=O)COc1ccc(Cl)cc1 38.5%
CC(C)(C)N(CC#CCC(O)(c1ccccc1)C1CCCC1)CCO (stereo not given) 83.9%
c1ccc2c(c1)CSc1sccc1C2=C1CCNCC1 99.6%
Cc1ccc(C(=O)NCC(c2cccs2)N(C)C)cc1S(=O)(=O)N1CCOCC1 (stereo not given) 50.7%

inhibition, inactive:
Cc1cc2nc(-c3ccc(Cl)cc3)c(Cc3cccc(F)c3)n2c(C)c1Br 0.42%
CC(=O)Nc1ccc(CNc2nc(NCCN(C)C)nc3cc(-c4ccccc4)sc23)cc1 -17.6%
COc1ccccc1N(CC(=O)Nc1c(C)n(C)n(-c2ccccc2)c1=O)S(=O)(=O)c1ccccc1 -20.5%
COc1cc(OC)c(C2=NOC(C(=O)Nc3c(C)n(C)n(-c4ccccc4)c3=O)C2)cc1Cl (stereo not given) -4.11%
Cc1ccc2nc(-c3ccco3)c(Cc3cccc(Cl)c3)n2c1 -5.65%
CCCN1C2CCCC1CC(NC(=O)c1cccc(OC)c1)C2 (stereo not given) -14.2%
C[C@@H]1CN([C@@H](C)CO)C(=O)c2cc(Br)cnc2O[C@H]1CN(C)Cc1ccc(-c2ccccc2)cc1 -3.44%
Cc1ccc2cc3cc(C(=O)N4CCCCCC4)oc3nc2c1 -17.6%
CCN(Cc1ccccc1)C(=O)CN1C(=S)NC(C)(C)CC1C (stereo not given) -5.27%
CC(=O)c1nn(-c2ccccc2)c(=Nc2ccccc2)cc1C 2.25%
O=C(Nc1ccccc1Cl)/C(Cl)=C(\Cl)S(=O)c1ccccc1 (stereo not given) -6.91%
COc1ccc(C(=O)Oc2ccc(-c3nnco3)cc2)cc1S(=O)(=O)N1CCOCC1 0.6%
Cc1cc(C)cc(OCC(=O)Nc2ccc(N3CCOCC3)cc2N2CCOCC2)c1 0.26%
CC(=O)N1CCc2c(sc(NC(=O)CCS(=O)(=O)c3ccc(C)cc3)c2C(N)=O)C1 -9.37%
C=CCn1c2c(c3ccccc31)CCC2 3.67%
COc1ccc(OC)c(Cc2cnc3nc(N)nc(N)c3c2C)c1 -0.49%
O=C(COc1cccnc1[N+](=O)[O-])Nc1ccc(Cl)cc1F 3.68%
COc1cc(C(=O)NCc2ccc3c(c2)cc(C)n3C)cc(OC)c1OC -1.03%
CCN(CC)CCn1c2c(c(SCC(=O)Nc3ccc(C(C)C)cc3)nc1=O)CCC2 7.72%
O=C(Nc1cccc(Cl)c1N1CCOCC1)c1cccnc1 -2.23%
COc1ccccc1OCCCCCCN1CCN(C)CC1 -0.37%
Fc1cccc2ncnc(OCc3ccccc3)c12 -13.7%
O=C(/C=C/[C@H]1O[C@@H](n2cnc3c(NC(=O)c4ccccc4)ncnc32)[C@H](O)[C@@H]1O)NCc1ccccc1 -2.88%
CC1(C)CC(=O)C=C(N2CCOCC2)C1 -7.94%
Cc1ccc(Cc2c(-c3ccco3)nc3ccc(Cl)cn23)cc1 -22.8%
O=C(CN1CCN(c2ccc(F)cc2)CC1)Nc1cccc(C(F)(F)F)c1 -30.1%
COc1cc(C(=S)N2CCOCC2)ccc1O 0.12%
Cc1sc2ncn(CC(=O)NCCCC(=O)N3CCN(c4ccccc4F)CC3)c(=O)c2c1C 9.4%
O=S(=O)(/C=C/c1ccccc1)N1CCNCC1 -8.17%
Cc1ccc(NC(=O)[C@H](Cc2ccccc2)NC(=O)CC[C@H]2O[C@@H](n3ccc(=O)[nH]c3=O)[C@H](O)[C@@H]2O)cc1C -1.88%
CCN1CN(Cc2ccccc2)CNC1=S 0.26%
CCOc1ccc(CCNC(=O)C2=C(C)C(=O)OC23CCC(C)CC3)cc1OCC (stereo not given) -7.29%
NC(c1csc(NC(=O)Nc2ccccc2Oc2ccccc2)n1)c1ccccc1Cl (stereo not given) -3.63%
CC(C)C1CC2=C(C(=O)OC(C)(C)O2)C(c2ccc(F)cc2)O1 (stereo not given) -37.3%
CCOC(=O)N1CCN(Cc2nc3cc(NC(C)=O)ccc3n2C)CC1 -2.65%
CCOC(=O)C1CCN(Cc2ccc(-c3ccccc3)cc2)CC1 25.5%
O=C(CNS(=O)(=O)c1ccc2ccccc2c1)Nc1ccc(F)c(F)c1F -2.2%
CCCC[C@@H]1CN=C(N)N1CCCC 8.39%
Cc1cc(NC(=O)c2cc3ccccc3o2)no1 0.12%
Cc1ccc(NC(=O)CN2CCc3ccccc3C2)cc1C -11%
COc1cccc(NC(=O)C2c3cc(OC)c(OC)cc3C(=O)N(C)C2c2cccnc2)c1 (stereo not given) -10.6%
O=C(Cc1ncc(C(F)(F)F)cc1Cl)Nc1cccc(Br)c1 0.3%
CC(O)(c1cccc(F)c1)c1nc(-c2ccc3c(c2)OCO3)cs1 (stereo not given) 1.89%
CC(C)C[C@H](NC(=O)[C@@H]1O[C@H]1C(=O)O)C(=O)NCCCCN=C(N)N -28.2%
